AC50 and outcome data for 12 compounds are collected here from PubChem BioAssay (EPA / NIEHS).

The source holds several records for some structures; these can differ, active in one and inactive in another. The source made the active and inactive calls. The calls were made as follows: active = hit-call score of the fitted dose curve at least 0.9, where 1 is the maximum; inactive = score below 0.9.

Read-out in this test: Plasminogen activator inhibitor-1 (PAI1), SERPINE1 (gene 5054)
Put plainly: BSK_KF3CT_PAI1: BioMAP Diversity Plus: KF3CT Assay for Plasminogen activator inhibitor-1 (PAI1) Biomarker Activity (AID 2284252). The following applies: primary human keratinocytes with fibroblasts. On the procedure:
BSK_KF3CT is a cell-based, multiplexed-readout assay that uses keratinocytes and foreskin fibroblasts, a human skin primary cell co-culture, with measurements taken at 24 hours after chemical dosing in a 96-well plate.BSK_KF3CT_PAI1 is an assay component measured in the BSK_KF3CT assay. It measures PAI-1 antibody related to regulation of gene expression using ELISA technology.Data from the assay component BSK_KF3CT_PAI1 was analyzed at the endpoint, BSK_KF3CT_PAI1, in the positive analysis fitting direction relative to DMSO as the negative control and baseline of activity. Using a type of binding reporter, gain or loss-of-signal activity can be used to understand protein changes. To generalize the intended target to other relatable targets, this assay endpoint is annotated to the 'cytokine' intended target family, where the subfamily is 'plasmogen activator inhibitor'.
The levels of cell surface (or secreted, indicated by the prefix "s") biomarker endpoints were measured by ELISA. Overt cytotoxicity to cells in confluent adherent cultures (all systems other than the BT system) was assessed by measuring total protein levels using sulforhodamine B (SRB) staining in parallel cultures at the time of biomarker measurements, indicated as SRB endpoints. For proliferation assays for adherent cell types, individual cell types are cultured at sub-confluence and relative cell numbers quantified by SRB staining at time points optimized for each system (48 h: 3C and CASM3C systems; 72 h: BT and HDF3CGF systems; 96 h: SAg system). SRB was performed by staining cells with 0.1% SRB after fixation with 10% TCA and reading wells at 560 nm.Viability and proliferation of PBMC (T cells) was quantified by Alamar Blue reduction for the SAg and BT systems. For PBMC viability (referred to as PBMC Cytotoxicity within the assay endpoint names), cells were plated (75,000/well in a 96-well plate) and then chemical samples added for 1 h before addition of activators, SEB and TSST-1 (20 ng/mL final concentration each). Cells were incubated for 90 h. Then, Alamar Blue (20 uL/well) (Invitrogen, Cat DAL1100) was added for 6 h, and the plates were read with a fluorescence microplate reader at 546/580 nm (excitation/emission). For PBMC proliferation, cells were plated and activated as above but incubated for only 16 h prior to addition of Alamar Blue. Plates were read after 6 h.
The term AC50 denotes the concentration at which the activity in the assay is half-maximal. `CC(=O)[C@H]1CC[C@H]2[C@@H]3CC=C4C[C@@H](O)CC[C@]4(C)[C@H]3CC[C@]12C`: the half-maximal activity concentration (AC50) was 3.88 µM (active) and the outcome was inactive. Regarding `OC[C@H]1O[C@H](O[C@]2(CCl)O[C@H](CCl)[C@@H](O)[C@@H]2O)[C@H](O)[C@@H](O)[C@H]1Cl`, the result was inactive.

For the compound `OC1OC[C@@H](O)[C@H](O)[C@H]1O` (stereo partly drawn), the outcome was inactive. On to `COc1cc(C=O)ccc1OC(=O)C(C)C`, for which the result was inactive. As to `C[C@H]1C[C@@H]2[C@H]([C@@H](O)C[C@@]3(C)[C@H]2CC[C@]3(O)C(=O)CO)[C@@]2(C)C=CC(=O)C=C12`, the result was inactive. Same read-out and setting: the same measure for `Cc1cc(C2(c3cc(C)c(O)cc3C)OS(=O)(=O)c3ccccc32)c(C)cc1O`: “inactive”. For `NCCNCCN`, the result was inactive. Take `C=CCOC(=O)CCC1CCCCC1`: the result was inactive. As for `CC[Si](OC(C)=O)(OC(C)=O)OC(C)=O`, the outcome was inactive. On the same count and under the same terms, the same measure for `Nc1cc([N+](=O)[O-])ccc1O`: “inactive”. Same read-out and setting: the entry for `CC(=O)OCCC(C)CC(C)(C)C` (stereo not drawn) is “inactive”. On the same count and under the same terms, the same measure for `CCC(=O)OCc1ccccc1`: “inactive”.
